Screens (PubChem BioAssay)
S1P4 ag = human S1P4 receptor agonism | O95977 | S1P4-expressing cell line, agonist reporter assay | activation, % at 4.98 µM | 0.35% of 220,000 active; in the data active = activation above about 11%;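 note: 0% = DMSO vehicle and 100% = reference agonist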
Hsp70 act = switches on Hsp70 transcription | HeLa Hsp70 promoter luciferase reporter, luminescence; scaled: vehicle 0, proteasome-inhibitor control 100% | activation, % at 10 µM | 0.04% of 200,000 active;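 active = activation above the mean across all tested compounds plus 3 SD, cutoff set per campaign, cut at about 5.5% in these data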;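 note: 100% = MG132 at 30 µM as the positive control and 0% = DMSO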
HSF1 activator = increases HSF-1 driven luciferase reporter signal | activation, % at 9 µM | 1.7% of 300,000 active | NIH3T3-HGL HSF-1 luciferase reporter, MG132, 8 h; 100% = twice DMSO control signal | AID 504408;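 active = mean replicate activation of at least 50% with a set share of replicates each reaching 50%; inconclusive = only one of those two conditions met; inactive = mean below 50% and too few replicates reaching it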;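 note: 0% = median of the neutral control wells and 100% = twice that signal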
S1P4 antag = blocks the human S1P4 receptor. 0.26% of 220,000 active. inhibition, % at 4.98 µM. S1P4-expressing cells, antagonist mode, reporter read-out. O95977; in the data active = inhibition above about 29%;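 note: 0% = wells stimulated with agonist and 100% = vehicle wells without agonist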
S1P3 antagonist = blocks the human S1P3 receptor | Q99500 | CHO S1P3 NFAT-BLA reporter, FRET fluorescence, antagonist mode | inhibition, % at 4.98 µM | 0.27% of 170,000 active;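 active = inhibition above the plate cutoff, the mean inhibition of test wells on that plate plus 3 SD, cut at about 28% in these data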;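 note: cells challenged with S1P at its EC80 of 0.8 µM; blue over green emission ratio from cleaved BLA substrate after 4 h stimulation; 0% = S1P-stimulated wells and 100% = unstimulated DMSO-only wells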
Target sequence (Q99500 whole entry, looked up): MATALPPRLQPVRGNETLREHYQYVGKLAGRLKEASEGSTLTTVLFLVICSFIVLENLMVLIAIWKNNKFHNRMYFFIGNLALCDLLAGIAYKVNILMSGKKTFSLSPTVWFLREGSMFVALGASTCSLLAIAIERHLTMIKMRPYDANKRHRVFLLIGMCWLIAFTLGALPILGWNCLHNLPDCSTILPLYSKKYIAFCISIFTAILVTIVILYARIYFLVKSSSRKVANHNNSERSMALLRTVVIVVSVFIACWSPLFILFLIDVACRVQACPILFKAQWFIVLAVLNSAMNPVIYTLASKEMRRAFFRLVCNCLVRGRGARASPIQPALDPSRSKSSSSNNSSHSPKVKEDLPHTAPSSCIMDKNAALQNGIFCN
HSF1 inhib = HSF1 inhibition. activity change, negative = inhibition, % at 7.5 µM (by protocol). 0.77% of 300,000 active. NIH3T3-HGL HSE-luciferase, MG132-induced, luminescence 8 h; hits give low values;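 active = more than half of replicate wells show activity change below -50%, luminescence cut by over half; inconclusive = some wells, but at most half, below -50%; inactive = no replicate well below -50%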;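 note: luciferase reports HSF-1 transcriptional activity via heat shock element; 0% = median of DMSO wells and -100% = zero luminescence signal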
The depositor's hits bear a star; ? = inconclusive; · = no result shown. Hits are enriched below; roughly 2.9% of the tested compounds scored in any of these assays.

SMILES | S1P4 ag | Hsp70 act | HSF1 activator | S1P4 antag | S1P3 antagonist | HSF1 inhib
CC(C)c1cc(C(=O)NNC(=S)NC2CCCCC2)cs1 | · | · | -54 | · | · | ?
O=C(N1CCCCC1)N1CCN(S(=O)(=O)c2ccccc2)CC1 | · | · | -77 | · | · | -71*
Cc1ccc(-c2noc(CSc3ccccc3)n2)cc1 | 2 | 0 | 69* | -10 | · | 37
CCCCOC(=O)CSc1nnc(-c2ccc(Cl)cc2Cl)o1 | 0 | 0 | -14 | -13 | -8 | -3
CCC1=NN(C(=O)c2ccc(Cl)cc2)C(O)(c2ccccc2)C1 (stereo not given) | · | · | 28 | · | · | 14
CCC(=O)N1c2ccccc2-c2nnc(SC)nc2OC1c1ccc(OC)c(OC)c1 (stereo not given) | -1 | 0 | -2 | -6 | -6 | -10
O=C(COC(=O)c1ccccc1O)Nc1cc([N+](=O)[O-])ccc1Cl | 0 | · | -11 | -2 | 2 | 1
Cc1cc(C)n(CCc2nc(-c3ccc(-c4ccccc4)cc3)cs2)n1 | 0 | 0 | 52* | 2 | 2 | 35
CC1CCN=C(N)S1 (stereo not given) | · | · | -7 | · | · | 0
COc1cccc(C(=O)NCCNC(=O)c2ccc(C)nc2)c1 | · | · | 23 | · | · | 5
COc1cc(OC)nc(Oc2ccccc2C(=O)Oc2ccc(Cl)cc2)n1 | 0 | 0 | -90 | 1 | · | -86*
CSCC[C@H](NC(=O)C1CCN(S(=O)(=O)c2ccccc2)CC1)C(=O)NC1CC1 | · | · | -77 | · | · | -71*
CCOC(=O)/C=C/C(=O)N1CCc2ccccc21 | 1 | 0 | 84* | -6 | · | 62
O=C(Nc1ccccc1)Nc1nnc(/C=C/c2ccccc2Cl)s1 | 0 | 0 | 43 | -4 | 3 | 6
CCN(CC)C(=O)Cn1cc(SCC(=O)NCc2ccco2)c2ccccc21 | 2 | 0 | 12 | -20 | -10 | -3
Cc1cc(C(=O)Nc2ccc(Cl)cc2)c(C)n1-c1ccccc1 | 1 | · | -92 | 7 | 12 | -90*
Cc1ccc(NC(=O)c2cc(C)n(-c3cccc(C)c3)c2C)cc1 | 1 | 0 | -75 | -42 | 15 | -70*
COC(=O)C1=C(CN2CCCc3ccccc32)NC(=O)NC1c1ccc(F)cc1 (stereo not given) | 1 | -1 | -74 | -5 | 19 | -71*
O=C(Cc1ccccc1)N/N=C/c1cc(Br)c(Br)o1 | 1 | 0 | 80* | -8 | · | 60
O=C(CSc1ccccc1)Nc1ccc(N2CCN(c3ccccc3)CC2)c(F)c1 | 1 | 0 | 55* | -1 | · | 28
CC(C)CN(C)C(=O)CCc1nnc(Cc2ccc(-c3ccccc3)cc2)o1 | -1 | 0 | 24 | -15 | -10 | 10
O=C(NC1CCCCC1)c1cc(-c2ccc(F)cc2)on1 | · | · | 54* | · | · | 22
O=C(/C=C/Nc1ccc(F)c(F)c1)c1cccs1 | 1 | 0 | 33 | -23 | 8 | 27
CCN(CC(=O)c1c(N)n(C)c(=O)n(C)c1=O)c1cccc2ccccc12 | 0 | -1 | 85* | -16 | 2 | 62
Cc1c(C(=O)N2CCCCC2)c(S(=O)(=O)NCCc2ccc(S(N)(=O)=O)cc2)c(C)n1C | · | · | 0 | · | · | -2
SMILES | S1P4 ag | Hsp70 act | HSF1 activator | S1P4 antag | S1P3 antagonist | HSF1 inhib
CSc1ccc(Cl)c(C(=O)OCC(=O)N(C)CCC#N)c1 | 2 | -1 | 59* | -43 | -6 | 19
COCCn1c(-c2ccccc2)nc2c(c(=O)c3ccccc3n2C)c1=O | 0 | 0 | 18 | -17 | -8 | 16
Cc1cc(N2CCOCC2)n2ncc(-c3ccccc3)c2n1 | 0 | 0 | -69 | 18 | · | -61*
COCCSc1ccccc1C(=O)N1CCOCC1 | 0 | 0 | -1 | 6 | · | -7
Cc1ccc(-n2cc(CNCCN3CCOC3=O)c(-c3cccc(C)c3)n2)cc1 | 0 | 0 | 69* | 7 | -18 | 28
O=C(Cc1sc(Nc2ccccc2)nc1-c1ccccc1)NCc1ccccc1 | 1 | 0 | 60* | -13 | -28 | 21
COc1ccc(C)cc1N(C(=O)c1snc(C(N)=O)c1N)C(C(=O)NC1CCCC1)c1ccc(F)cc1 (stereo not given) | · | · | 27 | · | · | 10
CCCNC(=O)COc1coc(CN2CCN(c3ccccc3F)CC2)cc1=O | · | · | 1 | · | · | 3
CC(=O)c1cc2c(cc1NC(=O)CSc1nc3ccccc3o1)OCO2 | 2 | 0 | 86* | -12 | 6 | 51
CCCCN(CCCNC(=O)C1CCN(S(=O)(=O)CC)CC1)c1ccccc1 | -3 | 0 | 64* | -20 | 24 | 35
Cc1cc2ccccc2c(=O)n1CC(=O)Nc1ccc2c(c1)OCO2 | 0 | 1 | -74 | -16 | 6 | -68*
COc1ccc(S(=O)(=O)Nc2ccccc2)cc1OC | -2 | 0 | 1 | -2 | · | -2
O=C1c2ccccc2C(=O)c2c1oc(C(F)(F)F)c2C(=O)c1ccccc1 | 1 | 0 | -80 | 1 | · | -78*
CCOc1ccc(-n2c(SCC(=O)Nc3ccc(C(=O)O)cc3)nc3ccccc3c2=O)cc1 | · | · | -15 | · | · | 3
O=C(Nc1nc2ccccc2[nH]1)c1ccccc1F | 1 | -1 | -73 | 1 | -12 | -75*
COc1cccc(C(=O)Nc2ccc(NC(=O)C3CCCCC3C(=O)O)cc2)c1 (stereo not given) | · | · | -5 | · | · | -1
Cc1nn(CCCC(=O)N2CCN(c3ccc(F)cc3)CC2)c(C)c1[N+](=O)[O-] | 1 | 0 | 3 | -18 | 2 | 2
CSc1cccc(NS(=O)(=O)c2cc(Br)cnc2N)c1 | · | · | -70 | · | · | -61*
Cc1ccc(-c2cc(C(F)F)n3ncc(C(=O)N4CCN5CCCC5C4)c3n2)cc1 (stereo not given) | 0 | 0 | 2 | -48 | -2 | 0
COc1ccc(NC(=S)N(Cc2ccc(N(C)C)cc2)Cc2ccco2)cc1 | -1 | 0 | 91* | 0 | -8 | 68
COc1cccc(NC(=O)NC2(C(F)(F)F)Oc3ccccc3O2)c1 | 3 | 0 | 67* | -11 | · | 39
O=C(/C=C/c1ccc(O)c(O)c1)c1ccccc1O | 0 | · | 92* | 6 | -7 | 76
COc1cc(C2C(C#N)=C(N)Oc3cc4c(cc32)OCO4)cc(OC)c1OC (stereo not given) | -4 | 1 | -3 | 18 | 17 | 5
CC(C(=O)Nc1ccccc1Br)c1ccc([N+](=O)[O-])cc1 (stereo not given) | -1 | 0 | 28 | -9 | 6 | 8
CCOc1ncccc1C(=O)N1CCCSC1=Nc1ccccc1OC | 1 | 0 | 6 | 11 | -16 | -7
COc1ncnc2sc(-c3ccccc3)cc12 | -1 | 0 | 38 | 7 | -7 | 26
S=C(NCCc1ccccc1)N1CCn2cccc2C1c1cccnc1 (stereo not given) | 2 | 0 | 16 | -1 | -20 | 2
COc1ccc(/C(C)=N/NC(=O)CNC(=O)/C=C\c2ccccc2)c(OC)c1 | · | · | -69 | · | · | -66*
